# PubChem BioAssay
# The source made the active and inactive calls.
# Tests used:
# [1] = small molecules captured by biotinylated probe aFSTL3 – biochemical, small-molecule microarray, fluorescence 635/667, stem cell growth factor project, primary screen (AID 1064); conditions: higher = more signal;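 also: measures binding of the biotinylated anti-FSTL3 antibody to printed compounds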
# [2] = binders from COS7 lysate, DM2A8 probe, primary screen, torsin A project, cell lysate, small-molecule microarray, fluorescence 635/667 (AID 1065); conditions: higher = more signal, COS7 lysate expressing mutant human TOR1A
# [3] = small molecules captured by biotinylated probe aFGF2 – biochemical, small-molecule microarray, fluorescence 635/667, stem cell growth factor project, primary screen (AID 1067); conditions: higher = more signal;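 also: measures binding of biotinylated aFGF2 protein to printed compounds on slides; z-score merges feature fluorescence and signal-to-noise across triplicate slides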
# [4] = small molecules captured by biotinylated probe aFGF10 – biochemical, small-molecule microarray, fluorescence 635/667, stem cell growth factor project, primary screen (AID 1071); conditions: higher = more signal;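 also: score merges 667 nm spot intensity and signal to noise from triplicate slides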
# [5] = target: Neurogenic locus notch homolog protein 2 (Homo sapiens) (UniProt Q04721); assay: small molecules binding Notch2 protein – biochemical, small-molecule microarray, 635 nm fluorescence, stem cell growth factors, primary screen (AID 1073); conditions: higher = more signal
# Chain of Neurogenic locus notch homolog protein 2 (Homo sapiens) (Q04721 whole entry, looked up, canonical isoform): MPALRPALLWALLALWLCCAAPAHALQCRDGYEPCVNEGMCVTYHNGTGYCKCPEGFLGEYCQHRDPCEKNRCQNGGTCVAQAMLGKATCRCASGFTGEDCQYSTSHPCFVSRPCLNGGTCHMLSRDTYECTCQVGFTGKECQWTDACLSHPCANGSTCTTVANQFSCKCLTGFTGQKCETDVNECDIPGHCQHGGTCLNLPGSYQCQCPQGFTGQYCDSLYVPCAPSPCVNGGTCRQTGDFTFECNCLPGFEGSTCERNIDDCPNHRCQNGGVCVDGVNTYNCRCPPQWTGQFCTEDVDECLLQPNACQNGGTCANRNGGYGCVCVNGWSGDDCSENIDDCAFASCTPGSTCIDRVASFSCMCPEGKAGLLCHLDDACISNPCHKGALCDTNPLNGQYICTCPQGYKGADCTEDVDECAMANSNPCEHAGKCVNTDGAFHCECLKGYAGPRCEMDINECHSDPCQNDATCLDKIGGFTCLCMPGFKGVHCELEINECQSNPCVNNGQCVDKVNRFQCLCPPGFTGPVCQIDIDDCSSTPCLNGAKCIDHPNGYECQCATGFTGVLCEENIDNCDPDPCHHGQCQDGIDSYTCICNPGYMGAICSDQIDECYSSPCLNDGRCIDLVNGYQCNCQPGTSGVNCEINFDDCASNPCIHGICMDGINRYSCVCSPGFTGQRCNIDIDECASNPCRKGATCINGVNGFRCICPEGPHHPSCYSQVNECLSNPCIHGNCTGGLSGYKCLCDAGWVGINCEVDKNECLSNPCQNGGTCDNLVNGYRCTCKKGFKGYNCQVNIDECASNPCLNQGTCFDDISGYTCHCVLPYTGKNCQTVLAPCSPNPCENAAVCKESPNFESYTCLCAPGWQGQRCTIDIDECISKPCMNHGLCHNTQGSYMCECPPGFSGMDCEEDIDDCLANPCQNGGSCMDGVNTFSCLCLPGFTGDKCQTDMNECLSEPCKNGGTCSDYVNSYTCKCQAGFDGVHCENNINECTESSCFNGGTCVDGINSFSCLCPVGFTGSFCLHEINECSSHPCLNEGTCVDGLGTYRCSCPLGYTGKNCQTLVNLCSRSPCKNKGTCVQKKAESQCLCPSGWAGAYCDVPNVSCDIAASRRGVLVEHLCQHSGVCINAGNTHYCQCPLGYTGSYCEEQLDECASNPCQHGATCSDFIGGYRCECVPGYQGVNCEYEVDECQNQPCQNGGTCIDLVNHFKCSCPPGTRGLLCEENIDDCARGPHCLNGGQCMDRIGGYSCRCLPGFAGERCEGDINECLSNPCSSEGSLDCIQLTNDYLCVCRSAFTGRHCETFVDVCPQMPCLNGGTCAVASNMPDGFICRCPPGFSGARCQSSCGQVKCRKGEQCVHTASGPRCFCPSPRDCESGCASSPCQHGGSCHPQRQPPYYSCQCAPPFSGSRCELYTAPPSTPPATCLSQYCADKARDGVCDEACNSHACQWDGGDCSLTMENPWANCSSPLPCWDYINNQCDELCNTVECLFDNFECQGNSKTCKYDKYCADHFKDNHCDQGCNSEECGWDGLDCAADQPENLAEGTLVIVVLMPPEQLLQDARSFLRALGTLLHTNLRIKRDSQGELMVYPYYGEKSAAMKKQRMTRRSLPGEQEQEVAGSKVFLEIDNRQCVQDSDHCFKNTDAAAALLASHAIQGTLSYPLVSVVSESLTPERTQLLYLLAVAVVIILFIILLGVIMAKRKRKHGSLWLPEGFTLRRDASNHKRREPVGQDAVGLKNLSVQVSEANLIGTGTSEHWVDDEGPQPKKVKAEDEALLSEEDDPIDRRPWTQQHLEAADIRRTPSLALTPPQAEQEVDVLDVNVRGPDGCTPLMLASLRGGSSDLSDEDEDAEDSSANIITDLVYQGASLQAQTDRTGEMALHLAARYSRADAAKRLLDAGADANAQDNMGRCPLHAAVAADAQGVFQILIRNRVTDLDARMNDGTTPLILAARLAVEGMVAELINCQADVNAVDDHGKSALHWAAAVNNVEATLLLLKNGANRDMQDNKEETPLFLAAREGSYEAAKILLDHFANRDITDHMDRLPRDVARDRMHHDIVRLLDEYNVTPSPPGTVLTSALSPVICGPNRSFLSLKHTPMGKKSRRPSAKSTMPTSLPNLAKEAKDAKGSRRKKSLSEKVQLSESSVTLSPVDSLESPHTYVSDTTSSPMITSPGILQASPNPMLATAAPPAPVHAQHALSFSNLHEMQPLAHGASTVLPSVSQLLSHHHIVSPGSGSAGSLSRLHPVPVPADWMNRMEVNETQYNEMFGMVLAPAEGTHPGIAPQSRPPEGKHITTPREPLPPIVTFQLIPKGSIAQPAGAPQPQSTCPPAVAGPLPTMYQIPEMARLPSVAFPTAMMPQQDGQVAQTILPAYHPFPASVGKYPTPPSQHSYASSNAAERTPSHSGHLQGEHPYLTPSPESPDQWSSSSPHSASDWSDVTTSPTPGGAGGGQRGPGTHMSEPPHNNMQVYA
# [6] = target: Pro-neuregulin-1, membrane-bound isoform (Homo sapiens) (UniProt Q02297); assay: small molecules binding neuregulin-1 protein – biochemical, small-molecule microarray, fluorescence 635/667, psychiatric disease protein project, primary screen (AID 1075); conditions: NRG1 binding, 635 nm fluorescence, higher = more signal;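 also: score combines 667 nm spot fluorescence with signal to noise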
# Chain of Pro-neuregulin-1, membrane-bound isoform (Homo sapiens) (Q02297 whole entry, looked up, the tested form may be a part, canonical isoform): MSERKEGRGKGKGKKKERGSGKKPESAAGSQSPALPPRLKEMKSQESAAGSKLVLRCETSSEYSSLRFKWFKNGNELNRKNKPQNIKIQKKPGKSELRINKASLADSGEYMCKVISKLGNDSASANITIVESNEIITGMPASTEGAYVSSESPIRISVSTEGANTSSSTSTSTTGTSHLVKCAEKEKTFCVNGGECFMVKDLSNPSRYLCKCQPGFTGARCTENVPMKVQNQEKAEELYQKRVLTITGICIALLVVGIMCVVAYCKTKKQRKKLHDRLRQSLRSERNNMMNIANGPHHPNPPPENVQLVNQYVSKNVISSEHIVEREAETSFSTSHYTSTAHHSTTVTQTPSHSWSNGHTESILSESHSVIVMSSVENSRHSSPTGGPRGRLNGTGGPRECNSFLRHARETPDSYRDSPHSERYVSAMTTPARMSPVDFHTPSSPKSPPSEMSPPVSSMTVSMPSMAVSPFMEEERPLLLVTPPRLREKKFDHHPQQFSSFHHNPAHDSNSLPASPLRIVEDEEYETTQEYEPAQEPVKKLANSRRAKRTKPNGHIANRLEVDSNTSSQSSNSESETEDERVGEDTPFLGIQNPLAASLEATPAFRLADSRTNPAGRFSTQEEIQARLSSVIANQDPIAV
# [7] = test system: Neuregulin-1 EGF-like domain; assay: small molecules binding NRG1 EGF domain – biochemical, small-molecule microarray, 635 nm fluorescence, primary screen (AID 1081); conditions: higher = more signal;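 also: binding of the protein to compounds printed on small-molecule microarray slides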
# [8] = FRG1 expression reporter modulators in myotubes – cell-based, C2C12 myotubes, firefly/Renilla luciferase, luminescence, FRG1 inhibition for FSHD, primary screen (AID 1084); conditions: FRG1 promoter luciferase, higher = more signal, called active from +8 up or from −8 down
# [9] = small molecules captured by biotinylated probe aFST – biochemical, small-molecule microarray, fluorescence 635/667, stem cell growth factor project, primary screen (AID 1086); conditions: higher = more signal;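 also: score merges 667 nm fluorescence with signal-to-noise of each printed compound spot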
# [10] = binders of probe aHhip on microarray, primary screen, stem cell growth factor project, biochemical, small-molecule microarray, fluorescence 635/667 (AID 1087); conditions: higher = more signal;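 also: score merges spot fluorescence at 667nm with spot signal to noise ratio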
# [11] = test system: PRMT1 (protein arginine N-methyltransferase 1); assay: small molecules binding arginine methyltransferase PRMT1 – biochemical, small-molecule microarray, 635 nm fluorescence, primary screen (AID 1088); conditions: higher = more signal;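 also: binding of Prmt1 protein to compounds spotted on small-molecule microarray slides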
# [12] = growth effects on S. cerevisiae YJM789 – YJM789 clinical isolate, OD600, 24 h, basal, primary screen (AID 1089); conditions: higher = more signal, called active from +8 up or from −8 down;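 also: growth of clinical yeast isolate S. cerevisiae YJM 789 seeded 1000 cells per well; test concentration not given here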
# [13] = S. pombe growth modifiers, basal conditions – strain 972, OD600, 24 h, no modulator, primary screen (AID 1090);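 also: basal condition with compound alone and no growth modifier present; test concentration not given here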; conditions: S. pombe 972 growth, higher = more signal, called active from +8 up or from −8 down
# [14] = budding yeast growth modifiers under rapamycin – strain BY4716, OD600, 96 h, primary screen (AID 1091); also: test concentration not given here; conditions: S. cerevisiae BY4716 + rapamycin, higher = more signal, called active from +8 up or from −8 down
# [15] = target: Torsin-1A-interacting protein 2 (Homo sapiens) (UniProt Q8NFQ8); assay: small molecules binding lysate-expressed LULL1 – cell lysate, human LULL1 lysate, 635/667 nm fluorescence, primary screen (AID 1092); conditions: small-molecule microarray, hLULL1 lysate binding, 635 nm fluorescence; higher = more signal;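 also: probe is lysate of COS7 cells overexpressing human LULL1; score merges per-feature 667 nm fluorescence with signal-to-noise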
# Chain of Torsin-1A-interacting protein 2 (Homo sapiens) (Q8NFQ8 whole entry, looked up): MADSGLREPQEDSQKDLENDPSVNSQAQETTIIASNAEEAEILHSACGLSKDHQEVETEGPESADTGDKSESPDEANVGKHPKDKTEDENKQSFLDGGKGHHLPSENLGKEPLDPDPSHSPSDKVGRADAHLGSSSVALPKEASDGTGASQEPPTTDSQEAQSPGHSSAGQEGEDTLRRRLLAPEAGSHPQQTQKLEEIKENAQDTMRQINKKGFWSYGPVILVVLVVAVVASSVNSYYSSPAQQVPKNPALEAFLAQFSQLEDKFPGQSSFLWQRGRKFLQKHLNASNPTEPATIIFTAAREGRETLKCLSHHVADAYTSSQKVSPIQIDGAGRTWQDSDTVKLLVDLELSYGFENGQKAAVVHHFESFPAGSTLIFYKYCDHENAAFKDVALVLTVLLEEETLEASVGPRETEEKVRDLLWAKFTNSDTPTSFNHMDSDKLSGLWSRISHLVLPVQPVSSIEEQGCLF
# [16] = optical density change of DRC41 E. coli – strain DRC41, OD650, 24 h, E. coli filamentation project, primary screen (AID 1093);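 also: MC1000 strain lacking acrAB efflux and sulA so SOS filamentation is blocked; test concentration not given here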; conditions: E. coli DRC41 growth, higher = more signal, called active from +8 up or from −8 down
# [17] = probe aLefty2 binding to arrayed compounds – biochemical, biotinylated probe, 635/667 nm fluorescence, primary screen (AID 1094); conditions: small-molecule microarray, higher = more signal;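 also: score merges spot fluorescence near 667 nm with spot signal-to-noise ratio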
# [18] = test system: Noggin (protein binding on small-molecule microarray); assay: small molecules binding Noggin protein – biochemical, 635/667 nm fluorescence, primary screen (AID 1095); conditions: 635 nm fluorescence, higher = more signal;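 also: score merges 667 nm feature fluorescence with signal to noise over triplicate slides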
# [19] = target: Neurogenic locus notch homolog protein 3 (Homo sapiens) (UniProt Q9UM47); assay: small molecules binding NOTCH3 protein – biochemical, 635/667 nm fluorescence, primary screen (AID 1096); conditions: small-molecule microarray, 635 nm fluorescence, higher = more signal
# [20] = probe aEGFR binding to arrayed compounds – biochemical, biotinylated probe, 635/667 nm fluorescence, primary screen (AID 1097); conditions: small-molecule microarray, higher = more signal;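 also: probe is a biotinylated anti-EGFR antibody binding compounds printed on slides; score combines fluorescence near 667 nm and signal to noise of each spot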
Compound,composite z-score [1],composite z-score [2],composite z-score [3],composite z-score [4],composite z-score [5],composite z-score [6],composite z-score [7],z-score [8],composite z-score [9],composite z-score [10],composite z-score [11],z-score [12],z-score [13],z-score [14],composite z-score [15],z-score [16],composite z-score [17],composite z-score [18],composite z-score [19],composite z-score [20]
COC(=O)[C@@]1(Cc2ccc(F)cc2)[C@H]2c3cc(C(=O)N(C)C)n(CCSCCO)c3C[C@H]2CN1C(=O)c1ccccc1,0.304,0.273,0.203,0.487,1.36,1.95,0.943,1.29 (inactive),0.568,-0.0029,0.0793,0.125 (inactive),0.642 (inactive),-0.0109 (inactive),2.72,0.162 (inactive),0.0126,-0.443,0.229,-0.162
O=C(NCc1ccccc1)[C@]1(Cc2ccccc2)N=C(c2ccc(OCCCO)cc2)O[C@@H]1c1ccccc1,0.78,-0.136,-0.0499,0.885,1.46,1.31,0.93,-2.57 (inactive),0.662,0.0024,0.882,1.83 (inactive),1.26 (inactive),18.9 (active),2.68,-1.26 (inactive),0.0609,-0.102,0.256,0.676
COc1ccc(C(=O)Nc2ccc3c(c2)[C@]2(O[C@@H](CCO)[C@H]([Si](C)(C)c4ccc(OC)cc4)[C@H]2C)C(=O)N3Cc2ccccc2)cc1,0.0295,0.203,-0.155,-0.0615,0.0879,0.725,0.913,-3.63 (inactive),-0.0897,-0.0237,1.3,0.122 (inactive),-3.28 (inactive),3.8 (inactive),0.468,1.11 (inactive),-0.175,0.78,0.163,-0.107
O=C1C2C=CC(C(O)c3ccc(Br)cc3)N(Nc3ccccc3)C2C(=O)N1c1ccccc1 (stereo not given),0.385,0.227,0.191,0.82,1.41,1.86,1.09,-2.33 (inactive),-0.194,-0.0645,0.826,0.379 (inactive),0.443 (inactive),0.84 (inactive),2.12,-1.59 (inactive),0.228,-0.325,1.12,-0.0123
COC(=O)[C@@]1(Cc2ccccc2)[C@H]2c3cc(C(=O)N(C)C)n(Cc4ccc(O)c(OC)c4)c3C[C@H]2CN1C(=O)c1ccccc1,0.709,1.36,0.0487,0.523,1.56,0.934,1.24,3.26 (inactive),1.91,2.58,1.18,0.473 (inactive),-0.455 (inactive),0.836 (inactive),2.74,0.195 (inactive),-0.0203,-0.372,0.895,0.38
